Measurements: PubChem BioAssay AID686978 (National Center for Advancing Translational Sciences (NCATS), 2013)
Screen size: about 420,000 compounds; about 64,000 (15%) were called active. About 27% were inconclusive and are not listed. Not all results are given here. A number with no mark means an inactive call. Calls come from the whole dose curve; as a rule, active = well fitted inhibition curve with a large enough effect; inconclusive = small, poorly fitted or top-dose-only effect; inactive = flat fitted curve, though single readings scatter.

test: qHTS for Inhibitors of human tyrosyl-DNA phosphodiesterase 1 (TDP1): qHTS in cells in absence of CPT; conditions: DT40 Tdp1-/- hTDP1 cells, no CPT, ATP luminescence, 48 h; activity change, negative = growth inhibition: at 46.2 µM (top of the series); note: nearly all actives have a fitted effect of over 55% in size
Method in brief: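 Seeded 400 DT40-hTDP1 cells/well (vehicle DMSO, no 20 nM CPT); pinned compounds; ≥48 hr at 37 °C; CellTiter-Glo luminescence as viability measure.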
% is set by controls: 0 for no effect and ±100 for the full control effect; potency is the fitted concentration of half-maximal effect.

SMILES	activity change, negative = growth inhibition	Potency
COc1ccc(CCNC(=O)CSc2nc3[nH]ncc3c(=O)n2-c2cccc(C(F)(F)F)c2)cc1OC	-5.4%	
COc1ccc(Nc2ncc3c(n2)CCN(C(=O)OC(C)(C)C)C3)cc1		20.6 µM (active)
Cc1cc(C)n(CCC(=O)N2CCN(S(=O)(=O)c3ccc(C)c(C)c3)CC2)n1	10.6%	
CC(C)N(C(=O)Cn1cc(SCC(=O)N2CCCC2)c2ccccc21)C(C)C	4.08%	
COc1cc(C(=O)N2CCN(S(=O)(=O)c3ccc(C(C)C)cc3)CC2)ccc1OCC(=O)N1CCOCC1	18.5%	
O=C(O)CCCCC(=O)O	-2.12%	
CC(C)N1CCc2c(sc(NC(=O)Cc3ccccc3)c2C#N)C1	-16.9%	
COc1cc(C2C(C(=O)Nc3ccc(F)cc3)=C(C)Nc3nc(CCCO)nn32)cc(OC)c1OC (centres undefined)	-0.287%	
COc1cc(/C=C/CNC[C@H]2O[C@@H](n3cnc(C(N)=O)n3)[C@H](O)[C@@H]2O)ccc1O	-8.27%	
Cc1csc2nc(COc3ccc(NC(=O)COc4ccccc4)cc3)cc(=O)n12	-5.67%	
CC(=O)Nc1ccc(S(=O)(=O)Oc2ccc(/C=N/N=C3/NC(=O)C(CC(=O)O)S3)cc2)cc1 (centres undefined)	-11.2%	
COc1ccc(CNC(=O)C2=Cc3cccc(OC)c3OC2)cc1OC	-19.7%	
Cc1ccc(-c2cn3c(n2)sc2cc(C(=O)NCCCc4ccccc4)ccc23)cc1		8.2 µM (active)
COc1ccc(/C=N/NS(=O)(=O)c2ccc(NC(C)=O)cc2)cc1	2.6%	
Cc1cccc(OCCSc2nc3ccc(NC(=O)COc4ccccc4C)cc3s2)c1	-16.9%	
CCOc1ccc(CCNC(=O)Cn2nc(CC)n3c(cc4sc(CC)cc43)c2=O)cc1OCC	-19.3%	
Cc1cccc(C(=O)Nc2ccc(S(=O)(=O)N3CCCCC3c3cccnc3)cc2)c1 (centres undefined)		18.4 µM (active)
COc1cccc(CNC(=O)c2cccnc2Sc2ccc(Cl)cc2)c1	16.2%	
COc1ccc2sc(-c3ccc(S(C)(=O)=O)cc3)c(-c3ccc(C(N)=O)cc3)c2c1	-1.83%	
O=C(O)c1ccccc1-c1ccccc1C(=O)NCc1cccnc1	-1.27%	
Cc1cccc(NC(=O)Cc2ccc(Br)cc2)n1	1.59%	
Nc1nnnn1/N=C/c1cccs1	-11.8%	

SMILES	activity change, negative = growth inhibition	Potency
COc1ccc2[nH]cc(CCNc3ncnc4ccc(-c5ccccc5CN(C)C)cc34)c2c1	-24%	
C=CCOC(=O)C1=C[C@H](c2ccc(Br)cc2)C[C@H](OCCCCO)O1	-17.2%	
Cc1cccc(-n2c(=O)c3c(c4cc(C)ccc4n3C)n(CC(=O)Nc3ccccc3Cl)c2=O)c1	-9.55%	
CC(=O)c1ccc(N2C(=NC(=O)C(C)C)SC3CS(=O)(=O)CC32)cc1 (centres undefined)	-9.09%	
CCOc1ccc2c(=O)c(-c3ccc4c(c3)OCCCO4)c(C)oc2c1		13 µM (active)
Cc1nn(-c2ccccc2)c(Cl)c1/C=C/C(=O)c1ccc(O)cc1		16.4 µM (active)
O=C(Nc1ccc(-c2cscn2)cc1)C1CCCN(Cc2ccc(CO)o2)C1 (centres undefined)	-0.798%	
O=C(Nc1ccccc1F)c1ccccc1-c1ccccc1	-13.5%	
C/C(=N\NC(=O)C(N)=O)c1ccc2c(c1)OCCO2	3.69%	
Cc1cc2c(cc1C)N(Cc1ccccc1)C1=NCCCN12		13 µM (active)
CCc1nc2c(OCC(=O)C(C)(C)C)cccn2c1N(C)C(=O)c1ccccc1F	-8.92%	
CC(C)NC(=O)NC(=O)CSc1nnc(-c2ccccc2F)n1N	14.1%	
Cc1oc(-c2ccccc2F)nc1CS(=O)(=O)CC(=O)NCCCN(C)C1CCCCC1	-9.36%	
COC(=O)c1ccc(-n2cnc3ccccc32)nc1	0.376%	
CCN(CC)S(=O)(=O)c1ccc(Cl)c(NC(=O)c2ccncc2)c1	-13.3%	
Cc1ccc(S(=O)(=O)N2CCN(C(=O)COC(=O)c3c(C)cc(C)cc3C)CC2)c(C)c1		10.3 µM (active)
O=C(Nc1ncccn1)c1cccs1	-87.3%	
Cc1ccc2cc(C)c(N3CCN(c4ccc(F)cc4)CC3)nc2c1	-3.8%	
Cc1nc2scc(-c3cccs3)c2c(=O)n1N	-27.9%	
COc1cc2c(cc1OC)CC(=O)N(CCCN(C)C[C@H]1Cc3cc(OC)c(OC)cc31)CC2	-20.3%	
C[C@@H]1CN(Cc2ccc3c(c2)CN(Cc2ccc(Oc4ncccn4)cc2)CCO3)C[C@H](C)O1	-22.2%	
CCCCSc1ncnc2c1sc1nc(N3CCOCC3)c3c(c12)CCCC3	-11.4%	

SMILES	activity change, negative = growth inhibition	Potency
Cc1ccc(-c2c(C)n([O-])c3c([n+]2=O)CCC3)cc1	-1.61%	
Cc1c(C(=O)NNC(=O)c2ccncc2)oc2ccccc12	-22.1%	
C/C(N)=C(/C#N)C(=O)COC(=O)CNS(=O)(=O)c1ccc(C)cc1	-4.68%	
CCn1c(SC(C)C(=O)Nc2ccc(N3CCOCC3)cc2)nnc1-c1ccco1 (centres undefined)	-4.59%	
CCCS(=O)(=O)NCc1c(C)ncc2c1CCN(C(=O)c1ccc(F)c(F)c1)C2	2.82%	
Cc1cc(C)n2c(NCc3ccccc3)c(CC(C)C)nc2n1		23.1 µM (active)
COC(=O)C1=C(C(=O)OC)[C@@H]2N(C)c3ccccc3[C@@]23C[C@@H](C(=O)OC)N(C(=O)c2ccco2)C3=N1	-11.6%	
CN(Cc1ccccc1)C(=O)C(=O)c1cn(CC(=O)N2CCCC2)c2ccccc12	-19.2%	
O=C(NCC1CCN(Cc2ccccc2Cl)CC1)Nc1cccc(Cl)c1		18.4 µM (active)
CC(=O)c1cccc(CN2CCC(CO)(Cc3ccccc3)CC2)c1	-3.52%	
S=c1c2[nH]cnc2ncn1CCSc1ncnc2nc[nH]c12	-24.7%	
CCn1c2ccccc2c2cc(NC(=O)CNC)ccc21	-23.9%	
Cc1c(C=O)n(C)n(-c2ccccc2)c1=O	-0.628%	
CCOC(=O)c1c(NC(=O)c2cc(CC)on2)sc(C(C)=O)c1C	4.96%	
COc1ccc(NC(=O)CN(C)C(=O)c2cccc(S(=O)(=O)N3CCN(c4ccccc4)CC3)c2)cc1		20.6 µM (active)
COc1ccc(/C(C)=N/NC(=O)c2ccc3nc[nH]c3c2)cc1	1.6%	
COc1cccc(CNn2cn[nH]c2=S)c1OCc1ccccc1	18.9%	
CN(C)c1ccnc(Nc2ccc(F)cc2)c1C#N	-0.174%	
COCCOC(=O)C1=C(C)NC(=O)NC1c1ccc(Cl)cc1 (centres undefined)	-8.4%	
COc1ccc(CNC(=O)C(=O)N2CCC3(CC2)OCCN3S(=O)(=O)c2ccc(C)cc2)cc1	-24.9%	
O=C(c1ccc(N2CCOCC2)c([N+](=O)[O-])c1)N1CCN(S(=O)(=O)c2cccs2)CC1		16.4 µM (active)
Nc1ncnc2c1ncn2[C@@H]1O[C@H](C(=O)N2CCSC2)[C@@H](O)[C@H]1O	-25.8%	

SMILES	activity change, negative = growth inhibition	Potency
COc1ccc(-c2nc(N)sc2C2(O)C(=O)Nc3c(Br)cc(F)cc32)cc1OC (centres undefined)	-1.91%	
CCOC(=O)Cc1cccc(-c2cc(CCCCCCc3ccc(O[C@H]4O[C@H](COC(C)=O)[C@@H](OC(C)=O)[C@H](OC(C)=O)[C@@H]4OC(C)=O)c(-c4cccc(CC(=O)OCC)c4)c3)ccc2O[C@H]2O[C@H](COC(C)=O)[C@@H](OC(C)=O)[C@H](OC(C)=O)[C@@H]2OC(C)=O)c1	-2.24%	
Cc1ccc(-c2nc3ccccn3c2Nc2c(C)cccc2C)o1		18.4 µM (active)
CC1(C)C(=O)Nc2ccccc2N1C(=O)COC(=O)Cn1cnc2ccccc2c1=O	-10.5%	
COc1ccc2c(c1)CCc1cnc(-n3ncc(C(=O)NCCN4CCOCC4)c3C)nc1-2	-29.3%	
CCOC(=O)c1ccccc1NC(=O)CSc1nc2c(sc(=S)n2CC)c(=O)[nH]1	16.5%	
Cc1ccc(S(=O)(=O)Nc2ccccc2CNc2c(C)n(C)n(-c3ccccc3)c2=O)cc1	1.18%	
CC(Oc1ccccc1[N+](=O)[O-])C(=O)N/N=C/c1ccoc1 (centres undefined)	11.1%	
COC(=O)CNc1nc(Cl)nc(N2CCC(C)CC2)n1	2.62%	
CCCOc1ccc(N2CC(C(=O)Nc3ccccn3)CC2=O)cc1 (centres undefined)	-2.41%	
NC(=O)Cc1ccc2c(c1)[nH]c1ccccc12	-1.59%	
CCOP1(=O)C=C(C(C)(C)C)OC1c1ccc(F)cc1 (centres undefined)	-5.51%	
O=C(COC(=O)c1c2c(nc3ccccc13)/C(=C\c1cccs1)CCC2)Nc1ccccc1Cl		13 µM (active)
CCOc1cc(/C=C2/C(=N)N3OC(C)=CC3=NC2=O)ccc1OC	-2.7%	
O=C(NNc1ccccc1Cl)C(O)(c1cccc(C(F)(F)F)c1)c1cccc(C(F)(F)F)c1		16.4 µM (active)
COC(=O)c1cc2c(N)c(C(=O)c3ccc(Cl)cc3)sc2nc1C(OC)OC		14.6 µM (active)
Cc1ccc(-c2onc(C)c2C)cc1S(=O)(=O)Nc1ccccn1	-25.3%	
NC(=O)C1CC(=O)N(c2ccc(OCC(=O)NCc3ccccc3)cc2)C1 (centres undefined)	0.0429%	
CC(=O)Nc1cccc(-c2cc(NC=O)c3ncc(-c4ccc(F)c(Cl)c4)n3c2)c1		16.4 µM (active)
CN1c2ccc(C=O)c3c(C=O)ccc(c23)N(C)C1(C)C		7.31 µM (active)
COc1ccc(/C=N/Nc2nc3ccccc3c(=O)[nH]2)cc1	-29%	
Cc1cccc(Cc2c(C)nc3nc(SCc4ccccc4Cl)nn3c2C)c1		20.6 µM (active)

SMILES	activity change, negative = growth inhibition	Potency
Cc1cc(N(C)C)cc(C)[n+]1[O-]	-2.53%	
Cc1cc(C)c(NC(=S)N2CCCC2C(=O)O)c(C)c1 (centres undefined)	-5.64%	
COc1ccccc1CNC(=O)CCCNS(=O)(=O)c1cccc2nsnc12	-2.92%	
CN(C)S(=O)(=O)c1cccc(NC(=O)COC(=O)C2(c3ccccc3F)CCCC2)c1		13 µM (active)
COC(=O)CSc1nnc(NC(=O)CCc2ccccc2)s1	-27.7%	
Cc1cnc(NC(=O)Cn2cnc3c2c(=O)n(C)c(=O)n3C)s1	-7.75%	
COc1ccccc1-n1cnc2cc(C(=O)NCC3CCCO3)ccc21 (centres undefined)	-7.49%	
CCOC(=O)Cn1c(=O)oc2cc(S(=O)(=O)NCC3CCCO3)ccc21 (centres undefined)	-6.29%	
COC(=O)c1ccc2c(c1)S(=O)(=O)NC(=NCCCN1CCOCC1)S2	-1.67%	
Cc1cc(Br)ccc1NC(=S)NC1CCCC1	-20.4%	
CNC(=O)c1sc(NCc2ccccc2OC)nc1C	-16.5%	
COC(=O)c1cccc(N(CC(=O)NCC2CCCO2)C(=O)CCC(=O)Nc2cc(C)on2)c1 (centres undefined)	-22.2%	
O=C(Nc1cc(C(F)(F)F)ccc1Cl)c1cc2nc(-c3ccc4c(c3)OCO4)cc(C(F)(F)F)n2n1	-2.54%	
Cc1nc(CNS(=O)(=O)c2cccnc2)cs1	-4.71%	
O=C1C(Cl)=C(Oc2ccccc2)C(=O)c2ccccc21		0.259 µM (active)
CC(NCCc1ccc(S(N)(=O)=O)cc1)C(=O)NCc1ccccc1 (centres undefined)	13.9%	
COCCn1nnnc1CN1CCC(NC(=O)Nc2cccc(OC)c2)CC1	-6.87%	
CC(=O)NC(CC(=O)Nc1ccc(S(=O)(=O)N2CCOCC2)cc1)c1ccccc1 (centres undefined)	-0.105%	
O=C(CCC1CCCC1)N=C1SC2CS(=O)(=O)CC2N1Cc1ccccc1 (centres undefined)	1.24%	
COC(=O)C[C@H]1C=C[C@H](NC(=O)c2ccc(F)cc2)[C@@H](CO)O1	-16.8%	
CCOc1ccc(N/C=C/C(=O)c2cc(OC)c(OC)c(OC)c2)cc1		6.51 µM (active)
